# GSTO1 counter: inhibitors of recombinant GSTO1, primary screen, counter-screen for RBBP9 inhibitor project, biochemical, fluorescence polarization | Glutathione S-transferase omega-1 (Homo sapiens), P78417 | activity-based probe fluorescence polarization | inhibition, % at 5.96 µM | actives 1.1% (n = 300,000) | AID 1974, 2009;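 active = inhibition above the campaign mean inhibition plus 3 SD, cut at about 35% in these data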;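 also: 0% = GSTO1-1 with DMSO and 100% = wells lacking GSTO1-1 enzyme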
# Target sequence (P78417 whole entry, looked up): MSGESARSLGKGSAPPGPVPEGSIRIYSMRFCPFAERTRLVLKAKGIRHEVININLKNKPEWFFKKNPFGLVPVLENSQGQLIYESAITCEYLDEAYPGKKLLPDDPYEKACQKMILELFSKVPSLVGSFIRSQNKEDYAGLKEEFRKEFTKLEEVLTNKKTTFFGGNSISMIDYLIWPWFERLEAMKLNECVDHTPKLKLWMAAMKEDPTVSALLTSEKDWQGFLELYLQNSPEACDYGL
# PME-1 primary: PME-1 inhibitors via competitive probe labeling, primary screen, biochemical, fluorescence polarization, FP-Rh probe, HTS. inhibition, % at 5.9 µM. actives 0.53% (n = 320,000). Protein phosphatase methylesterase 1 (Homo sapiens), Q9Y570. recombinant PME-1;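 active = inhibition above the campaign mean of all compounds plus 3 SD, cut at about 26% in these data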;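 also: competitive labeling of PME-1 active site by serine hydrolase directed probe; 0% = PME-1 with DMSO and 100% = wells lacking PME-1 enzyme; inhibitors block probe labeling so polarization falls and inhibition rises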
# Target sequence (Q9Y570 whole entry, looked up): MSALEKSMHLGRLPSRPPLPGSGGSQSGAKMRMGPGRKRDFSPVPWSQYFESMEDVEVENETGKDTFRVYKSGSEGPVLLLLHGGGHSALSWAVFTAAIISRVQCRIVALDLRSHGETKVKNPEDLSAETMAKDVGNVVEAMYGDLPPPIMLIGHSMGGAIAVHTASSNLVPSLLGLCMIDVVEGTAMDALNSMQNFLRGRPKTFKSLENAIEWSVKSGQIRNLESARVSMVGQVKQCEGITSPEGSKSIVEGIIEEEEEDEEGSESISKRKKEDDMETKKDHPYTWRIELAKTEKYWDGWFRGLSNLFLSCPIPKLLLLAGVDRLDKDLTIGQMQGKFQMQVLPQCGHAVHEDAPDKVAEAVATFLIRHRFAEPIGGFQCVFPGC
# PREPL inhibitor: PREPL enzyme inhibitors, primary screen, biochemical, fluorescence polarization; actives 0.68% (n = 320,000); Prolyl endopeptidase-like (Homo sapiens), Q4J6C6; recombinant PREPL, fluorescence polarization activity-based probe; inhibition, % at 5.96 µM; in the data active = inhibition above about 43%;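 also: 0% = enzyme with DMSO and 100% = wells lacking enzyme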
# LYPLA1 inh: LYPLA1 inhibitors, primary screen, counter-screen for PME1 inhibitor project, biochemical, fluorescence polarization, FP-Rh probe ABPP; actives 0.16% (n = 320,000); recombinant LYPLA1; inhibition, % at 5.9 µM; Acyl-protein thioesterase 1 (Homo sapiens), O75608;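 active = inhibition above the mean of all tested compounds plus 3 SD, set per campaign, cut at about 14% in these data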;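 also: inhibitors block serine hydrolase probe labeling of LYPLA1 so polarization falls; 0% = enzyme with DMSO and 100% = wells lacking LYPLA1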
# Fam108B counter: mouse Fam108B serine hydrolase inhibitors, primary screen, counter-screen for RBBP9 inhibitor project, biochemical, fluorescence polarization; actives 0.33% (n = 300,000); inhibition, % at 9.51 µM; recombinant Fam108B, FP-Rh probe fluorescence polarization;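 active = inhibition above the screen mean inhibition plus 3 SD, computed separately per campaign, cut at about 18% in these data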;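 also: inhibitors lower polarization as less probe binds the enzyme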
# LYPLA2 inh: LYPLA2 inhibitors, primary screen, counter-screen for PME1 inhibitor project, biochemical, fluorescence polarization, FP-Rh probe ABPP; recombinant LYPLA2; inhibition, % at 5.9 µM; actives 0.38% (n = 320,000); AID 2177, 2009;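 active = inhibition above the screen-wide mean plus 3 SD, limit set per campaign, cut at about 26% in these data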;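 also: 0% = LYPLA2 with DMSO and 100% = wells lacking LYPLA2 enzyme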
# Fam108b confirm: mouse Fam108b serine hydrolase inhibitors, confirmation, counter-screen for RBBP9 inhibitor project, biochemical, fluorescence polarization, triplicate. shares compounds with Fam108B counter. recombinant Fam108b, FP-Rh probe fluorescence polarization. inhibition, % at 9.51 µM. actives 44% (n = 930);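 active = inhibition above a limit from the primary screen, the mean over all compounds plus 3 SD, cut at about 19% in these data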;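 also: 0% = median of active Fam108b wells and 100% = catalytically dead S170A mutant; inhibitors free the probe so polarization falls as inhibition rises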
# Fam108b ABPP HTS: inhibition of mouse Fam108b by HTS hits, late-stage follow-up, biochemical, gel-based ABPP, soluble recombinant form; shares compounds with Fam108B counter; fluorophosphonate probe; inhibition, % at 20 µM; actives 44% (n = 260); in the data active = inhibition above about 40%
# Starred values were filed as active, the others as inactive; x = no result shown; ! = a repeat was not active. Hits are enriched below; roughly 2% of the tested compounds scored in any of these assays.
SMILES,GSTO1 counter,PME-1 primary,PREPL inhibitor,LYPLA1 inh,Fam108B counter,LYPLA2 inh,Fam108b confirm,others
COc1cccc(NC(=O)CN(C)C(=O)C2CCN(C(=O)c3ccccc3C)CC2)c1,8,2,-1,-2,19*,-1,0,
Cc1ccc(S(=O)(=O)Oc2ccc(C3C4=C(CCCC4=O)OC4=C3C(=O)CCC4)cc2)cc1,7,-3,-5,2,-1,4,x,
Cc1cccc(NS(=O)(=O)c2ccc(C(=O)NCCCN3CCCC3=O)cc2)c1C,7,3,3,-1,-3,-3,x,
O=C(NC(=S)NNC(=O)c1ccccc1O)c1cccc([N+](=O)[O-])c1,7,5,13,-3,19*,-3,10,
CCC(=O)Oc1ccc(C/C(=N\O)c2ccc(O)cc2O)o1,25,36*,27,7,26*,4,18,
Cc1ccc(N=Nc2ccc3ccccc3c2O)cc1,3,-5,-2,4,28*,0,9,
COc1ccccc1N1C(=O)CC(N(O)c2ccccc2)C1=O (centres undefined),7,-1,10,5,-3,5,x,
Cc1cc(C(=O)N/N=C/c2cc(N=Nc3ccccc3)ccc2O)n[nH]1,0,7,13,-9,20*,5,11,
CC(CCc1ccccc1)NC(=O)CN1CCN(c2ccccc2)CC1 (centres undefined),6,9,-1,6,8,4,x,
CCCc1cc(SCC(=O)Nc2c(C)n(C)n(-c3ccccc3)c2=O)n2c(nc3ccccc32)c1C#N,-46,-8,-10,-3,24*,0,23*,
COc1ccc(Nc2nc(-c3ccccc3O)nc3ccccc23)cc1,-10,17,11,-17,25*,-4,-20,
Cc1ccc(NC(=O)CN2C(=O)S/C(=C\c3ccc(C(=O)O)cc3)C2=O)cc1,-2,-4,2,-4,-6,-5,x,
O=C(c1ccc(OCCN2CCCCC2)cc1)c1c(-c2ccc(O)cc2)sc2cc(O)ccc12,-45,6,27,-8,21*,-1,24*!,
O=C(N/N=C/c1ccc(O)cc1O)c1ccc(CN2C(=O)c3cccc4cccc2c34)cc1,-48,-36,26,-38,38*,-51,28*,
CC(C)CCNc1nc(N)c([N+](=O)[O-])c(N2CCCCCC2)n1,-9,3,14,1,-1,2,x,
CC1CC(=O)Nc2ccccc2N1C(=O)CSc1nnnn1C(C)C (centres undefined),x,-5,3,0,x,3,x,
CC(=O)c1ccc(OCc2cc(C(=O)NCCc3ccc(Cl)cc3)no2)cc1,0,3,-1,0,0,3,x,
O=C(CN1CCOCC1)Nc1cc(C(F)(F)F)ccc1Cl,6,2,-6,-2,1,7,x,
O=C1NC(=S)/C(=C\c2ccc(-c3ccccc3Cl)o2)S1,35*,37*,33,10,29*,11,45*,Fam108b ABPP HTS=65*
Cc1[nH]c2ccccc2c1/C=N/NC(=O)C1CC1(c1ccccc1)c1ccccc1 (centres undefined),-2,42*,8,-8,21*,-7,16,
CCC(=O)Oc1ccc(C(=O)Nc2cccc(C(=O)NCC(C)C)c2)cc1,-4,6,12,2,7,6,x,
Cc1cccc2c(=O)c(C(=O)NCc3cccs3)c[nH]c12,-1,2,6,0,1,5,x,
CC(=O)Nc1c2c(nn1-c1ccccc1C)CS(=O)(=O)C2,2,-7,-2,0,2,2,x,
CC(C)(C)n1nnnc1C(c1cccs1)N(Cc1ccccc1)Cc1ccco1 (centres undefined),-3,-1,-2,3,-4,9,x,
Cc1ccc(NC(=O)C[n+]2cc(-c3ccc(C)cc3)n3c2CCC3)cc1,5,3,15,2,0,3,x,
SMILES,GSTO1 counter,PME-1 primary,PREPL inhibitor,LYPLA1 inh,Fam108B counter,LYPLA2 inh,Fam108b confirm,others
CCCCn1c(N)c(N(CCOC)C(=O)CSCc2ccccc2C)c(=O)[nH]c1=O,5,-2,2,2,27*,0,1,
COc1cccc(NS(=O)(=O)c2ccc(C)c(C(=O)N3CCCCC3)c2)c1,0,-1,4,-1,4,0,x,
CCCNC(=O)[C@@H]1CCCN1C(=O)[C@@H]1Cc2ccccc2CN1,3,3,-7,-5,-4,0,x,
Nc1nn2cc(-c3ccc(Br)cc3)nc2c2ccccc12,-27,-1,32,-8,27*,-1,3,
CCc1c(C(=O)Nc2ccc(OC)c(Cl)c2)[nH]c(C)c1C(C)=O,-14,-4,28,-14,19*,-7,39*,Fam108b ABPP HTS=0
CCN(CC)c1ccc(C2Nc3cccc4cccc(c34)N2)c(O)c1,30,47*,20,-9,51*,1,53*,Fam108b ABPP HTS=90*
O=[N+]([O-])c1cc(Br)c(O)c(C=NNc2nnnn2-c2cccc3ccccc23)c1,x,x,x,x,x,x,x,Fam108b ABPP HTS=0
CCOc1ccc(Cc2nnc(SCC(=O)c3ccc(OC)cc3)o2)cc1,25,6,4,2,2,8,x,
CC(C)C[C@@H](COc1ccccc1)N1CCN(Cc2ccccc2)CCC1=O,7,6,0,0,-2,0,x,
Cc1ccccc1NC(=O)CSc1nnc(NC(=O)c2ccco2)s1,-5,-10,-4,-5,3,-8,x,
CCn1nc(C)c(CNC(=O)c2cc(COc3cncc(Cl)c3)on2)c1C,2,-2,-7,-3,-2,9,x,
O=[N+]([O-])c1ccc(-c2nc(-c3cccs3)c(-c3cccs3)[nH]2)cc1,-20,42*,17,-22,24*,-8,20*,
CC1Cc2cc(S(=O)(=O)N3CCCCC3C)ccc2N1C(=O)C1CCC1 (centres undefined),7,2,-5,1,-1,2,x,
Cc1ccc(S(=O)(=O)NCc2ccc(C(=O)N3CCN(Cc4ccccc4)CC3)cc2)cc1,6,1,16,2,1,17,x,
CCOC(=O)CSc1nc2c(sc(=S)n2-c2ccccc2OC)c(=O)n1Cc1ccco1,-1,26,6,-3,19*,-4,7,
CCCCCN1CN(S(=O)(=O)c2cccs2)c2nc3ccccc3nc21,4,2,-4,2,-3,-2,x,

# Source: PubChem (The Scripps Research Institute Molecular Screening Center)
